# Source: PubChem BioAssay
# HIF-2a inh: HIF-2a inhibition | 786-0 RCC cells HIF-2a reporter, luciferase luminescence, overnight | inhibition, % at 18.8 µM | 360,000 tested, 0.72% active | AID 624352;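 active = inhibition of the luminescence signal of 40% or more relative to plate controls, in a single-dose primary screen at 18.75 µM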
# ABHD5 PLIN5 PPI: inhibitors of human ABHD5-perilipin-5 interaction | inhibition, % at 4 µM | Q00G26+Q8WTS1 | Split G. princeps luciferase complementation, luminescence, 4 h | AID 602281 | 360,000 tested, 0.78% active;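 active = inhibition above the mean inhibition across every tested compound plus 3 SD, cut at about 22% in these data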;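 also: 0% = DMSO only wells and the 100% control is not disclosed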
# Target sequence (Q00G26 whole entry, looked up): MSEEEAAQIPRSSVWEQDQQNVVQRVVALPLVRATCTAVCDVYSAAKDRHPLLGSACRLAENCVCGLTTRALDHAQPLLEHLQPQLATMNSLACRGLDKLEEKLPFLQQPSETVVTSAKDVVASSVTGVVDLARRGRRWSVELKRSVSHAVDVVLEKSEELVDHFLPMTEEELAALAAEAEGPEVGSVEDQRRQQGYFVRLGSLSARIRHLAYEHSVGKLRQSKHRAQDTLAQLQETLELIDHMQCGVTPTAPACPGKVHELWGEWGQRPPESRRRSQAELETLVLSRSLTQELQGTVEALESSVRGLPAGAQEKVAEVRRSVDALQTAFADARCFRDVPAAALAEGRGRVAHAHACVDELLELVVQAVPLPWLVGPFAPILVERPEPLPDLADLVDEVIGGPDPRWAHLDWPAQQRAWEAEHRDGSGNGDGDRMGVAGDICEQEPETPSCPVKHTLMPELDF
# Target sequence (Q8WTS1 whole entry, looked up): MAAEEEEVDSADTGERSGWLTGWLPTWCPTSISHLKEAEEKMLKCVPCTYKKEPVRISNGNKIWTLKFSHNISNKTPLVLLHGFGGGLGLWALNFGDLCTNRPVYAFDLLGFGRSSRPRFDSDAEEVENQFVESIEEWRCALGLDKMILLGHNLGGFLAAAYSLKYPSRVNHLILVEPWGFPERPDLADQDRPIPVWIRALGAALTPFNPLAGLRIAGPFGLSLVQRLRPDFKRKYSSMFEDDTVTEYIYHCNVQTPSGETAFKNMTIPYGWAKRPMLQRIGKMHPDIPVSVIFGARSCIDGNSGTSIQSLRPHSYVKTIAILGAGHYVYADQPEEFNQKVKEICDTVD
# KKLEB cytotox: counter-screen for CF NF-kB inhibitors: cytotoxicity; KKLEB CF airway cells viability, ATPlite luminescence, overnight; active compounds read low; cells stimulated with P. aeruginosa culture filtrate; AID 602141; activity change (cytotoxicity), % at 5 µM; 360,000 tested, 0.36% active;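 active = corrected activity change at or below -50% at 5 µM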
# CF NFkB block: inhibitors of cystic fibrosis induced NF-kB | AID 588850 | KKLEB NF-kB-GFP reporter, PAF-induced, GFP fluorescence overnight | inhibition, % at 5 µM | 360,000 tested, 0.86% active;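 active = at least 50% inhibition at 5 µM, scaled per plate between neutral and stimulator controls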;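 also: PAF is a Pseudomonas aeruginosa culture filtrate used as stimulus; plate controls were PAF-stimulated DMSO wells for no effect and unstimulated DMSO wells for full effect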
# Peg3 prom inh: Peg3 promoter activity inhibition; HeLa PEG-Prom luciferase reporter, luminescence, overnight; inhibition, % at 20 µM; 360,000 tested, 1.7% active;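 active = inhibition of at least 50% at 20 µM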
# TRPM1 prom inh: reduces MITF-dependent TRPM1 promoter luciferase signal. SK-MEL-5 TRPM1 promoter luciferase, 24 h. inhibition, % at 12.5 µM. 330,000 tested, 0.83% active. AID 488899;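 active = mean inhibition across replicates of 60% or more, whatever share of single replicates reaches that level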
# Numbers without * were called inactive; . = not tested or not shown; ! = not active in a repeat. Most compounds without a hit are left out; they make up all but 3% or so of the library.
SMILES,HIF-2a inh,ABHD5 PLIN5 PPI,KKLEB cytotox,CF NFkB block,Peg3 prom inh,TRPM1 prom inh
Cc1cc(C)cc(NC(=O)c2ccc([N+](=O)[O-])o2)c1,19,-7,-68*,85*,75*,65*
Cc1cc2c(ncn2C)c(NS(=O)(=O)c2ccc(Cl)cc2)c1C,25,4,0,4,12,1
CCOC(=O)c1c(C)n(-c2ccc(C)cc2)c2ccc(OCC(O)CNCC3CCCO3)cc12 (stereo unspecified),12,13,-37,41,86*,69*
COc1ccc2c(c1)N(C)/C(=C/c1cccc[n+]1C)S2,0,4,2,-54,64*,21
O=C(c1ccco1)N1CCN(C(c2ccccc2Cl)c2nnnn2Cc2ccco2)CC1 (stereo unspecified),-1,7,7,1,39,14
Cc1ccnc(NC(=O)c2cc3ccccc3o2)c1,35,-5,-41,0,51*,40
COc1ccccc1N1CCN(CC(=O)Nc2cc(C)nn2-c2nc(C)cc(C)n2)CC1,11,4,-6,21,52*,6
CCOc1cc2c(c3c1C(c1ccccc1)N(S(=O)(=O)c1ccc(C)cc1)C3)C(=O)C=CC2=O (stereo unspecified),68*,-16,-67*,56*,101*,.
O=C(Nc1ccccc1N1CCOCC1)c1ccc([N+](=O)[O-])o1,-3,0,-20,4,28,60
COCCN(CCOC)Cc1cc(=O)oc2cc(C)c(Cl)cc12,-1,-4,-5,12,14,.
C[n+]1cccc(C(=O)Nc2ccccc2)c1,1,-3,3,-27,13,22
O=C(Nc1ncc(Cc2ccc(SC(F)F)cc2)s1)c1ccc(OC(F)F)cc1,11,-6,-19,24,1,44
COc1ccc(-n2c(C)c(C(C)=O)c3cc(OC(C)=O)ccc32)cc1,35,3,-11,83*,16,3
O=C(NC(c1ccc(Cl)cc1)c1ccccn1)C1CCN(CCOc2ccc(Cl)cc2Cl)CC1 (stereo unspecified),-22,-5,-14,9,100*,.
O=C(N/N=C/c1cc([N+](=O)[O-])ccc1O)c1cccc2cc[nH]c12,-12,3,-14,18,40,74*
O=C(c1ccc(F)c(F)c1)N1CCCc2ccccc21,10,-1,-2,-5,24,-1
CCN1CCN(Cc2ccc(NC(=O)c3ccc(C)c(NC(=O)c4cncc(-c5cccs5)c4)c3)cc2C(F)(F)F)CC1,48*,26*,-85*,80*,99*,97*
Cc1ncc(CO)c2c1Oc1nc(-c3ccccc3)nc(SCC(=O)N3CCOCC3)c1C2,10,-4,-15,14,80*,6
CC(=O)c1cccc(NC(=O)CN2C(=O)NC(C)(C)C2=O)c1,2,8,19,-15,-3,-5
COc1ccc(/C=C2/SC(=S)N(CCCC(=O)Nc3ccccc3C(=O)O)C2=O)cc1,91*,2,-14,-4,48,41
CN(C)CCn1c(=N)n(CC(O)c2ccc(Cl)c(Cl)c2)c2ccccc21 (stereo unspecified),25,23*,-17,21,49,1
COc1cc2nc(CN(C)Cc3ccc(Cl)cc3)[nH]c(=O)c2cc1OC,28,-6,-2,11,16,10
CC(C)c1ccccc1NC(=O)Nc1nc(C(N)Cc2ccc(C(F)(F)F)cc2)cs1 (stereo unspecified),14,-15,-24,32,108*,.
CCCCN(CCCC)CCNC(=O)CSCc1ccc(C)cc1,11,0,-2,3,14,-8
CCOC(=O)c1c(-c2ccc(C)o2)csc1NC(=O)CSc1nncs1,2,47*,-21,12,13,2
CSc1ccc(C(=O)C2CCCN(C(=O)c3nonc3C)C2)cc1 (stereo unspecified),-10,-3,-14,-29,17,-2
Cc1c(C(=O)NCc2cccc([N+](=O)[O-])c2)sc(=O)n1Cc1ccc(C(C)C)cc1,-6,-13,-10,21,14,.
O=c1[nH]c(CSc2nc3ccccc3s2)nc2ccccc12,-187,4,-5,3,-139,-29
